This is a sample that favours compounds with a hit; in the whole collection about 19% have one here.
KB-V1 cytotox – KB-V1 MDR subline cytotoxicity; KB-V1 MDR cells viability, CellTiter-Glo, 72 h; Potency, µM (highest dose often 46.1 µM), usual class: cytotoxic; hit rate 3.4% among 400,000; note: nearly all actives have a fitted effect of over 60% in size
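Drug-selected KB-V1 cells, grown in DMEM lacking phenol red with 10% FBS, receive compound titrations; after three days at 37 degrees C, surviving cell ATP is quantified by CellTiter-Glo luminescence and responses normalized and curve-fitted.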
KB-3-1 cytotox – kills parental KB-3-1 adenocarcinoma cells; KB-3-1 viability, CellTiter-Glo ATP luminescence, 72 h; Potency, µM (top dose mostly 46.1 µM), usual class: cytotoxic; hit rate 1.4% among 400,000; AID 1347075; note: nearly all actives have a fitted effect of over 60% in size
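Viability of parental KB-3-1 cells, measured by CellTiter-Glo luminescence, followed a 72 h incubation at 37 °C with pinned compounds in phenol-red-free DMEM containing 10% FBS.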
HT1080-NT tox – kills 2HG-producing HT-1080-NT fibrosarcoma cells; HT-1080-NT fibrosarcoma viability, CellTiter-Glo ATP luminescence, 48 h; Potency, µM (series often up to 46.1 µM), for the others: top-dose activity, negative = less viability, hits mostly cytotoxic; hit rate 1.6% among 360,000; AID 686970;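 note: NT is the 2HG producing partner of a matched IDH1 knockdown line; 0% = DMSO-treated cells and -100% = media-only wells without cells; nearly all actives have a fitted effect of over 55% in size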
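Toxicity toward the 2HG-producing NT line was scored as %Activity, normalised to DMSO and no-cell wells, from CellTiter-Glo luminescence after 48 hours' treatment.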
HT1080 IDH1KD tx – HT-1080 IDH1 knockdown cell toxicity (counter line); hit rate 2% among 360,000; Potency, µM (top dose mostly 46.1 µM), inactives show at the top dose activity, negative = toxicity, usual class: cytotoxic; HT-1080 IDH1 knockdown viability, ATP luminescence, 48 h;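 note: 0% = DMSO wells and -100% = cell-free medium wells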
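Knockdown cells (IDH1KD HT-1080) received compounds 2 h after plating at 750 cells/well and were kept 48 h at 37 °C in 5% FBS RPMI. A CellTiter-Glo luminescence read gave % activity for curve fitting.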
TDP1 cell CPT – growth inhibition of DT40 Tdp1-/-;hTDP1 cells with camptothecin (screen for TDP1 inhibitors); chicken DT40 Tdp1-/-;hTDP1 cells + 20 nM CPT, ATP luminescence, 48 h; Potency, µM (highest dose often 46.2 µM), for the others: at the top dose activity change, negative = growth inhibition, actives largely listed as inhibitors; hit rate 12% among 420,000; note: nearly all actives have a fitted effect of over 55% in size
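Chicken DT40 Tdp1-/- cells complemented with human TDP1, 400 cells/well, exposed to compounds plus 20 nM camptothecin for at least 48 h at 37 C; viability read as ATP content by CellTiter-Glo luminescence.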
TDP1 cell noCPT – qHTS for Inhibitors of human tyrosyl-DNA phosphodiesterase 1 (TDP1): qHTS in cells in absence of CPT; DT40 Tdp1-/- hTDP1 cells, no CPT, ATP luminescence, 48 h; Potency, µM (top dose mostly 46.2 µM), for inactives: top-dose activity change, negative = growth inhibition, most hits filed as inhibitors; hit rate 15% among 420,000; AID 686978, 2013; note: nearly all actives have a fitted effect of over 55% in size
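Luminescent ATP content (CellTiter-Glo) served as the growth readout. Knockout chicken DT40 cells expressing human TDP1 were exposed to compounds without camptothecin for a minimum 48 hr at 37 °C.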
An asterisk follows results filed as active; i = inactive; ? = inconclusive; . = not tested or not shown; [ ] = remark or other dose. Calls come from the whole dose curve; as a rule, active = well fitted curve in the direction sought with a large enough effect; inconclusive = small, poorly fitted or top-dose-only effect, or another doubt; inactive = no such curve, though single readings can be large; an effect the other way counts as inactive or inconclusive. Unless noted, % is set by controls: 0 for no effect and ±100 for the full control effect; potency is the fitted concentration of half-maximal effect.

SMILES	KB-V1 cytotox	KB-3-1 cytotox	HT1080-NT tox	HT1080 IDH1KD tx	TDP1 cell CPT	TDP1 cell noCPT
Cc1ccc2nc(NC(=O)CSc3nccn3Cc3ccccc3)sc2c1	i	i	.	.	26µM*	?
COc1ccccc1C(=O)N[C@@H]1c2ccccc2C2(CCN(Cc3c(O)cccc3OC)CC2)[C@H]1O	.	.	.	.	-8%[9.04 µM]	18µM*
CC(C)(C)c1ccc(S(=O)(=O)N2CCN(c3nc(-c4cccs4)nc4ccccc34)CC2)cc1	.	.	18%	-2%	-12%	?
COc1cccc(/C=C2\CCC(C3CCCC3)C2=O)c1 (stereo unspecified)	i	i	4%	6%	8%	12%
O=C(Oc1c(CN2CCOCC2)cc(Cl)c2cccnc12)c1ccccc1F	?	18µM*	?	?	3.7µM*	4.6µM*
Cn1c(SCc2ccccc2Br)nc2ccccc2c1=O	?	?	7%	4%	?	?
CN1/C(=C/C(=O)CSc2ccccc2C(=O)O)C(C)(C)c2ccccc21	?	i	2%	-8%	?	9.2µM*
Cc1cccc(-c2noc(-c3ccccc3OCC(=O)Nc3ccccc3[N+](=O)[O-])n2)c1	i	i	.	.	?	16µM*
C[C@@H](CN=[N+]=[N-])CN1CC[C@H](NC(=O)OCc2ccccc2)CCC1=O	i	i	10%	5%	?	?
CCOC(=O)/C(C#N)=C/c1c(Oc2cc(C)cc(C)c2)nc2ccccn2c1=O	?	i	2%	1%	-20%	-21%
COc1cc(NC(=O)c2ccccn2)cc(OC)c1OC	i	i	14%	6%	16µM*	?
Cc1nc([N+](=O)[O-])c(Br)n1CC(=O)c1ccccc1	i	i	?	?	18µM*	8.2µM*
CCOc1cc(C2c3c(-c4ccccc4O)n[nH]c3C(=O)N2CCc2ccccc2)ccc1O (stereo unspecified)	i	i	.	.	16µM*	?
Cc1ccc(C)c(-c2nnc(NC(=O)CCS(=O)(=O)c3ccccc3)o2)c1	i	i	2%	-12%	?	?
CC(C)C[C@@H](CN1CCC[C@@H]1CN1C(=S)NC[C@@H]1Cc1ccccc1)N1C[C@H](Cc2ccc(O)cc2)N(CCc2ccccc2)C1=S	?	i	?	?	?	18µM*
O=C(COc1ccccc1C(=O)OCC(=O)Nc1cccc2ccccc12)Nc1ccc(Br)cc1	i	i	.	.	?	?
O=c1[nH]/c(=C/c2ccc3c(c2)OCO3)c(=O)[nH]/c1=C/c1ccc2c(c1)OCO2	i	i	.	.	-2%	-9%
CC(=O)c1ccc2c(c1)N(Cc1ccc3ccccc3c1)C(=O)C(C)S2 (stereo unspecified)	?	?	?	?	5.8µM*	5.2µM*
S=c1nc(C2COc3ccccc3O2)[nH][nH]1 (stereo unspecified)	i	i	-6%	-3%	-4%	-17%
CCCOc1ccc(C(=O)Nc2ccc3oc(-c4ccc5ccccc5c4)nc3c2)cc1	i	i	.	.	6%	-7%
Cc1cc(O)c(C(c2cccc(F)c2)N2CCC(C)CC2)c(=O)n1Cc1ccco1 (stereo unspecified)	?	i	.	.	-6%	-14%
CC1CCC(C(C)C)[C@H](O)C1 (stereo partly specified)	.	.	.	.	?	0%
COc1ccccc1CNC(=O)CCC(=O)N1CC(C)Sc2ccccc21 (stereo unspecified)	i	i	1%	-10%	18µM*	?
COc1cccc(OC)c1OCCN1CCC(C(=O)NC(c2ccccc2)c2ncccc2C)CC1 (stereo unspecified)	i	i	-27%	-26%	?	?
CS(=O)(=O)c1ccc(Cl)c(NC(=O)CN2CCN(S(=O)(=O)/C=C/c3ccccc3)CC2)c1	i	i	-6%	-5%	?	3.3µM*
SMILES	KB-V1 cytotox	KB-3-1 cytotox	HT1080-NT tox	HT1080 IDH1KD tx	TDP1 cell CPT	TDP1 cell noCPT
COc1ccc(CN2C(=O)C(NC(=O)c3ccccc3C)(C(F)(F)F)N=C2c2ccccc2)cc1 (stereo unspecified)	i	i	.	.	21µM*	15µM*
Cc1ccc(Cn2c(C)c3cnn(CC(=O)NC4CCCC4)c(=O)c3c2C)cc1	i	i	10%	15%	?	?
Cc1cccc(NC2=Nc3ccccc3N3C2=Nc2c(c(C)nn2-c2ccccc2)C3c2ccc(O)c(O)c2)c1 (stereo unspecified)	?	?	15µM*	16µM*	?	?
C/C(=C/C=N/Nc1nc(N2CCCCC2)nc(N2CCCCC2)n1)c1ccccc1	i	i	1%	2%	-27%	?
COc1cc(OC)c(NC(=O)N2CCc3c([nH]c4ccccc34)C2c2ccccc2F)cc1Cl (stereo unspecified)	i	i	.	.	18µM*	23µM*
CCc1ccc(NC(=O)C2CCN(S(=O)(=O)c3ccc4c(c3)NC(=O)C(C)S4)CC2)cc1 (stereo unspecified)	?	i	?	-26%	18µM*	?
O=C(NC(=S)Nc1ccccc1N1CCCC1)c1ccc([N+](=O)[O-])cc1	?	i	-16%	-14%	26µM*	18µM*
CC(C)NC(=O)C1(C)CN(S(C)(=O)=O)CC(=O)N1CC(F)(F)F (stereo unspecified)	i	i	4%	-11%	24%	22%
CC(C)c1ncc(S(=O)(=O)c2ccc(C(F)(F)F)cn2)c(N)n1	i	i	0%	-3%	-5%	-17%
CC(CC(=O)Nc1ccc(Cl)c([N+](=O)[O-])c1)c1ccccc1 (stereo unspecified)	i	?	?	?	?	?
O=C(NCCCN1CCOCC1)c1ccc(N2CCOCC2)c([N+](=O)[O-])c1	.	.	5%	2%	1%	4%
Cc1cccc(NC(=O)c2ccc(N3CCOCC3)c([N+](=O)[O-])c2)n1	?	i	6%	6%	?	?
Cc1cc(C)cc(SCc2noc(C(=O)NCCN(C)C)c2C(=O)NCCN(C)C)c1	i	?	18µM*	?	?	15µM*
CCc1nc2c(OCCn3cccc3)cccn2c1N(C)C(=O)c1cccs1	i	i	24%	10%	?	-21%
COc1ccc(N=c2cc(-c3ccc(OC)cc3)oc3ccccc23)cc1	?	i	-16%	?	?	23µM*
NC(=O)c1nsc(C(=O)N(Cc2ccco2)C(C(=O)NCc2ccc(F)cc2)c2ccc(O)cc2)c1N (stereo unspecified)	i	i	-15%	1%	16µM*	?
O=C1CC[C@@H](C(=O)N[C@H]2C[C@@H]2c2ccccc2)N1	.	.	.	.	0%	-15%
CCOCCCNCc1cn(-c2ccc(F)cc2F)nc1-c1ccccc1C	?	i	-9%	-10%	15µM*	16µM*
Cc1cccc(-n2cnc3c(sc4nc(N5CCOCC5)c5c(c43)CCCC5)c2=O)c1	?	i	-16%	-25%	?	21µM*
